Results filed as inconclusive are left out. Entries that show only a call come without a potency. Activity calls are given as the source filed them. Calls come from the whole dose curve; as a rule, active = well fitted inhibition curve with a large enough effect; inconclusive = small, poorly fitted or top-dose-only effect; inactive = flat fitted curve, though single readings scatter.

The values that follow come from PubChem BioAssay (NCATS).
Potency is the fitted concentration of half-maximal effect.

For one assay, the system named is TAB113. Kind of assay: qHTS profiling for inhibitors of Plasmodium falciparum proliferation (AID 504749). Note: nearly all actives have a fitted effect of over 60% in size. The conditions noted are these: P. falciparum in erythrocytes, SYBR Green DNA, 72 h; series mostly up to 28.7 µM. The gist of the method: (§1)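 P. falciparum-infected erythrocytes (0.3% parasitemia, 2.5% hematocrit final) were exposed to compounds for 72 h at 37 C in 5% CO2, then lysed with SYBR Green buffer overnight at room temperature; parasite DNA fluorescence was normalized to artemisinin and DMSO controls.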
A general note: Quantitative high-throughput screening tests each substance at several concentrations.
As to `CC1CCC(C(C)C)C(OC(=O)c2ccccc2N)C1` (stereo not drawn), the Potency entry was “inactive”.

For the compound `C[N+]1(C)CCCCC1COC(=O)C(O)(c1ccccc1)c1ccccc1` (stereo not drawn), the Potency result was “inactive”.

With `CCC1(c2ccccc2)C(=O)NC(=O)N(C(=O)c2ccccc2)C1=O` (stereo not drawn), the Potency result is “inactive”.

As for `O=[N+]([O-])C(Br)(CO)CO`, the Potency entry is “inactive”.

Turning to `COc1ccc2c3c1O[C@H]1C(=O)CC[C@H]4[C@@H](C2)N(C)CC[C@]314`, the Potency entry is “inactive”.

Take `O=C1C2CC=CCC2C(=O)N1SC(Cl)(Cl)Cl` (stereo not drawn): the Potency result is “inactive”.

In the case of `C[CH2][Hg][S]c1ccccc1C(=O)O`, the Potency was 3160 nM (active).

The subject of a further assay is TAB165. The description is as above. The conditions noted are these: P. falciparum in erythrocytes, SYBR Green DNA, 72 h; series mostly up to 28.7 µM. The gist of the method: as §1
Consider `C[N+]1(C)CCCCC1COC(=O)C(O)(c1ccccc1)c1ccccc1` (stereo not drawn), for which the Potency entry is “inactive”.

With `CCC1(c2ccccc2)C(=O)NC(=O)N(C(=O)c2ccccc2)C1=O` (stereo not drawn), the Potency result was “inactive”.

With `O=[N+]([O-])C(Br)(CO)CO`, the Potency entry was “inactive”.

With `COc1ccc2c3c1O[C@H]1C(=O)CC[C@H]4[C@@H](C2)N(C)CC[C@]314`, the Potency result is “inactive”.

`O=C1C2CC=CCC2C(=O)N1SC(Cl)(Cl)Cl` (stereo not drawn): the Potency result was “inactive”.

As for `C[CH2][Hg][S]c1ccccc1C(=O)O`, the Potency is 2240 nM (active).
